According to PubChem BioAssay AID2158 (National Center for Advancing Translational Sciences (NCATS), 2009):
Results filed as inconclusive are left out. Activity calls are given as the source filed them. The call rests on the fitted dose curve; in most records, active means well fitted inhibition curve with a large enough effect; inconclusive means small, poorly fitted or top-dose-only effect; inactive means no such curve, though single readings can be large or run the other way.

biological target: Cruzipain (Trypanosoma cruzi) (UniProt P25779); assay: Confirmation qHTS Assay for Inhibitors of Cruzain; details: purified cruzain, Z-FR-AMC fluorescence, 0.01% Triton; further: nearly all actives have a fitted effect of over 40% in size;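 on Activity change, negative = inhibition: plate controls were uninhibited enzyme control for no effect and buffer wells lacking enzyme for full effect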
Sequence (P25779 123-467 limits assumed): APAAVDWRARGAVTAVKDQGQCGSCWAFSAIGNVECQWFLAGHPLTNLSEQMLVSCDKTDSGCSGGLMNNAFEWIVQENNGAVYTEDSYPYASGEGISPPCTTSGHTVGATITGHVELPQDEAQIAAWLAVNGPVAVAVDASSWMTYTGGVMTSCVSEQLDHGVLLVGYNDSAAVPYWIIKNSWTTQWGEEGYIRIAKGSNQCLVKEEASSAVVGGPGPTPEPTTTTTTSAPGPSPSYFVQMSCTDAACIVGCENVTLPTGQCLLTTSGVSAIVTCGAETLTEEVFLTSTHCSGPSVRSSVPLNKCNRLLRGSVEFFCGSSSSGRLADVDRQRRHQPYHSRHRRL
Summary of the method: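 Purified cruzain, 1.5 nM, pre-incubated 15 min at room temperature with compound in 100 mM sodium acetate pH 5.5, 5 mM DTT, 0.01% Triton X-100. Then 2 uM Z-FR-AMC added; AMC fluorescence (ex 360/em 450 nm) increase over 60 s gave reaction progress.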
Potency means the concentration at half of the fitted maximal effect.

Activity change, negative = inhibition, inactive:
O=C(Cn1cc(CNCc2ccccc2)nn1)Nc1cc(C(F)(F)F)ccc1Cl 3.4%
CC(C)(C)OC(=O)Cc1nnc(-c2cc3ccccc3[nH]2)o1 0.423%
O=C(COC(=O)CNS(=O)(=O)c1ccc(F)c(F)c1F)Nc1ccc(OC(F)F)cc1 -11.4%
O=C(Nc1ccc(N2CCCC2)cc1)c1ccc(Br)o1 -25%
Cc1ccc(CN(Cc2cc3cc(C)ccc3[nH]c2=O)Cc2nnnn2Cc2ccccc2)cc1 -18.6%
CC(C)(C)OC(=O)NCc1nnc(-c2cc3ccccc3[nH]2)s1 -12.9%
Cc1ccc(OCCNC(=O)CNC(=O)Cc2cccc3ccccc23)cc1 -1.3%
Cc1ccc(S(=O)(=O)NC(N)=NCCC[C@@H](NC(=O)CNC(=O)c2ccccc2)C(=O)Nc2cc(C(F)(F)F)ccc2Cl)cc1 -20%
N#CN1CCC(N[S+](=O)([O-])c2cccc(F)c2)CC1 -1.96%
c1ccc2cc3c(NCCN4CCOCC4)ccnc3cc2c1 -21.6%
O=C(NCc1ccc2c(c1)OCO2)c1ccc2c(c1)N(Cc1c(F)cccc1Cl)C(=O)c1ccccc1S2 3.42%
CCOc1cccc(-c2nn3c(-c4cc(C)[nH]n4)nnc3s2)c1 -3.99%

Potency, active:
O=C(COC(=O)CCSc1ccccc1Cl)Nc1ccc(F)cc1F 14.1 µM
O=C(COC(=O)CNC(=O)C1CCCCC1)Nc1ccc2ccccc2c1 12.6 µM
O=C(NC1CC1)c1ccc2nc(-c3ccco3)c(-c3ccco3)nc2c1 14.1 µM
